Screens deposited in PubChem BioAssay by National Center for Advancing Translational Sciences (NCATS).
The list is not random: actives were taken first. Their share in the collection is about 11%.
JMJD2A Tudor inh – inhibitors of human JMJD2A Tudor domain; Potency, µM (titrated, usually from 114 µM), for the others: at the top dose activity change, negative = inhibition, actives largely listed as inhibitors; 390,000 compounds, 4.4% hits; O75164; AlphaScreen JMJD2A-Tudor / H3K4me3 peptide binding; further: on the % scale 0 is the no-effect control and ±100 the full control effect; nearly all actives have a fitted effect of over 50% in size
L3MBTL1 block – inhibitors of human L3MBTL1; AID 485360; Q9Y468; Potency, µM (series often up to 57.1 µM), without a hit: top-dose activity, negative = inhibition, usual class: inhibitors; AlphaScreen L3MBTL1–H3K9me1 peptide binding; 230,000 compounds, 0.66% hits; further: on the % scale 0 is the no-effect control and ±100 the full control effect; nearly all actives have a fitted effect of over 60% in size
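L3MBTL1 50 nM + b-AHA-H3(1-15)K9me1 75 nM, 30 min RT; compound added, 30 min RT; streptavidin donor/Ni-chelate acceptor beads 10 ug/mL each final, 30 min RT dark; AlphaScreen read.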
BAZ2B inh – BAZ2B (human) inhibition; Potency, µM (series often up to 114 µM), inactives show top-dose activity change, negative = inhibition, usual class: inhibitors; 360,000 compounds, 4.4% hits; AlphaScreen BAZ2B-H3K14Ac peptide displacement; AID 504333; Q9UIF8; further: on the % scale 0 is the no-effect control and ±100 the full control effect; nearly all actives have a fitted effect of over 60% in size
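AlphaScreen displacement: compounds (up to 110uM) incubated 30 min at room temperature with a preformed 50 nM BAZ2B/50 nM biotinylated H3K14Ac peptide complex in PBS pH 7.4 with Tween-20. Donor and acceptor beads at 10 ug/mL final added, 20 min light-protected before reading.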
G9a block – inhibitors of human histone lysine methyltransferase G9a; Q96KQ7; G9a H3K9 monomethylation, AlphaScreen, 2 h; Potency, µM (doses to about 102 µM), without a hit: top-dose activity, negative = inhibition, usual class: inhibitors; 350,000 compounds, 8.8% hits; AID 504332; further: on the % scale 0 is the no-effect control and ±100 the full control effect; nearly all actives have a fitted effect of over 75% in size
Target sequence (Q96KQ7 913-1193 limits assumed): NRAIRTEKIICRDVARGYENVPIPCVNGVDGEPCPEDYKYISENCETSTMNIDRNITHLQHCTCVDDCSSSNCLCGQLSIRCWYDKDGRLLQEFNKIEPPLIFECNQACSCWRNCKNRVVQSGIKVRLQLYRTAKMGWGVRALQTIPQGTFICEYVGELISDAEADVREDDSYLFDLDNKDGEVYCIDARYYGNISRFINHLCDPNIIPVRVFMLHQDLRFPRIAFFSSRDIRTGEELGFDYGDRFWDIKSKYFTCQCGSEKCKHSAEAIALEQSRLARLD
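Enzyme 20 nM + cpd, 15 min RT; add b-H3K9 pep 500 nM / SAM 20 uM; 2 h RT; anti-H3K9me1 Ab 0.5 ug/mL + SA donor / anti-rabbit acceptor beads 20 ug/mL each, 10 min; AlphaScreen read.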
HP1b binding inh – blocks HP1-beta chromodomain binding to methylated histone tails. 390,000 compounds, 0.56% hits. AID 540317. AlphaScreen HP1-beta / biotin-H3K9me3 peptide binding. Potency, µM (titrated, usually from 114 µM), for inactives: at the highest dose activity change, negative = inhibition, usual class: inhibitors; further: nearly all actives have a fitted effect of over 70% in size
Target sequence (P83916 whole entry, looked up): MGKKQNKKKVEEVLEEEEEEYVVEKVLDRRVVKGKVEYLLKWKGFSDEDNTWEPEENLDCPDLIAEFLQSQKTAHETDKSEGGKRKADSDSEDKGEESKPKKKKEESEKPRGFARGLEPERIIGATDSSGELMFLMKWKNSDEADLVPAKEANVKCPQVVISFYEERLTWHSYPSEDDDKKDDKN
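Compound inhibition of the preformed complex between 50 nM HP1-beta and 50 nM biotinylated H3K9me3 peptide was read by AlphaScreen. Buffer was PBS pH 7.4 with 0.01% Tween-20. Incubations ran 30 min at room temperature, with 10 ug/mL donor/acceptor beads.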
* hit, by the source's call; ? = inconclusive; nt = no result shown; [ ] = dose if it differs, or a comment. The call rests on the fitted dose curve; in most records, active means well fitted inhibition curve with a large enough effect; inconclusive means small, poorly fitted or top-dose-only effect; inactive means no such curve, though single readings can be large or run the other way. Potency means the concentration at half of the fitted maximal effect.

SMILES	JMJD2A Tudor inh	L3MBTL1 block	BAZ2B inh	G9a block	HP1b binding inh
COc1cccc(CNC(=O)Cc2ccc(NC(=O)C3=C(C)OCCS3)cc2)c1	?	nt	50µM*	-13%	17%
COC(=O)Oc1nsnc1N1CCOCC1	89µM*	7%	-5%	2.8µM*	?
O=C1CSC(=S)N1/N=C/c1cc(Br)ccc1O	nt	nt	5µM*	10µM*	nt
COc1cc(CNCc2cccs2)ccc1OCc1cccs1	-10%	4%	11%	-3%[59 µM]	17%
Cc1ccc(S(=O)(=O)Nn2c(C)nnc2-n2nc(C)cc2C)cc1	50µM*	-1%	71µM*	-42%[59 µM]	5%
CCCCn1c(NC(=O)c2ccccc2)c(C#N)c2nc3ccccc3nc21	-16%	-17%	-7%	81%	79%
COc1ccc2oc(-c3ccc(C)c(NC(=O)c4ccc(N5CCCCC5)c([N+](=O)[O-])c4)c3)nc2c1	-16%	nt	-13%	3%[59 µM]	9%
CNC(=O)c1cc2cc(OC)ccc2oc1=N	-7%	3%	-25%	56µM*	13%
NNC(=O)c1cc2ccccc2cc1O	-18%	15%	10%	18%[59 µM]	7%
Cc1cccc(NC(=O)c2c(NC(=O)c3ccco3)sc3c2CCC(C(C)(C)C)C3)c1 (stereo unspecified)	3%	nt	3%	3%[59 µM]	58%
CN(CC(=O)Nc1ccc(Cl)c(C(F)(F)F)c1)C(=O)Cn1cc([N+](=O)[O-])ccc1=O	-22%	-1%	-10%	6.3µM*	15%
Cc1ccc(NC(=O)N2CCN(C(=O)c3nsc4ccccc34)CC2)cc1C	-22%	nt	-4%	8%[59 µM]	18%[57 µM]
CCN(CCO)Cc1csc2cc(C)ccc12	5%	-4%	0%	?	45%
CCOc1ccc(C(=O)NCCS(=O)(=O)N2CCN(c3cccc(Cl)c3)CC2)cc1	-15%	nt	14%	5%[59 µM]	75%
CCN(C(=O)c1sc2nc3n(c(=O)c2c1C)CCCC3)c1ccccc1F	-26%	nt	-3%	13µM*	79%
CN(C)CCNC(=O)C(=O)C1C(=O)Nc2ccccc21 (stereo unspecified)	nt	6%	-10%	32µM*	nt
Cn1c(N)c(-c2ccccc2)c2ccc([N+](=O)[O-])cc2c1=O	?	nt	?	35µM*	?
COc1ccc(N2C3=C(CC4=C2CCCC4=O)C(=O)CCC3)cc1	56µM*	-17%	-28%	?	-52%
CC(/C=C/c1ccco1)=N/NC(=O)OC(C)(C)C	-8%	-3%	-5%	71µM*	23%
Cc1ccc(/C=N\NC(=O)Cc2cccn2C)o1	-3%[57.1 µM]	nt	nt	28µM*	8%
CSc1ncccc1C(=O)Nc1cc(Cl)ccc1N1CCOCC1	-13%	2%	nt	nt	2%
CN(C)S(=O)(=O)c1cccc(CSCc2cccc(S(=O)(=O)N(C)C)c2)c1	1%	nt	5%	18%	24%
Cc1ccccc1C(=O)NC1(C(F)(F)F)N=C(c2ccccc2)N(C2CCCCC2)C1=O (stereo unspecified)	-10%	nt	-16%	-4%[59 µM]	20%
O=C(O)/C=C/C(=O)Nc1ccc(-n2ccc(C(F)(F)F)n2)cc1	-17%	1%	-2%	45µM*	31%
CCOC(=O)N1CCN(Cc2nc3cc(NC(=O)c4ccccc4OC)ccc3n2C(C)C)CC1	50µM*	nt	79µM*	?	24%
SMILES	JMJD2A Tudor inh	L3MBTL1 block	BAZ2B inh	G9a block	HP1b binding inh
O=S(=O)(c1ccccc1)N1CCN(Cc2ccccc2)CC1	-22%	-1%	-4%	21%	24%
COc1cccc(CN2CCN(C(=O)c3cccc4ccccc34)CC2)c1OC	4µM*	nt	56µM*	?	20µM*
Cc1cccc(C(C)C)c1NS(=O)(=O)c1cn(C)nc1C	-11%	nt	-15%	-6%	23%
Nc1c(/C=C2/C=CC(=O)C(O)=C2)c(=O)nc2sc(CC(=O)N3CCCC3)nn12	25µM*	nt	20µM*	35µM*	?
CCc1n[nH]c(=S)n1/N=C/c1cc(Br)c(O)c(OC)c1	5.6µM*	-5%	-18%	7.9µM*	29%
Cc1ccc(CNC(=O)c2ccc(Cn3nc(C)c(Cl)c3C)o2)cc1	?	-1%	50µM*	?	25%
COc1cc(NC(=O)c2ccc3c(SCC(=O)O)c4c(nc3c2)CCC4)cc(OC)c1OC	-17%	nt	89µM*	nt	30%
CC1(C)CC(NCc2cccc([N+](=O)[O-])c2)CC(C)(C)N1	-4%	nt	-1%	3%	18%
CCOC(=O)c1c(-c2ccc(F)cc2)csc1NC(=O)C1CC=CCC1C(=O)O (stereo unspecified)	-25%	?	-31%	16µM*	?
COc1ccc(C2C=C(c3ccccc3)Nc3nc(NC(=O)/C=C/c4ccccc4)nn32)cc1 (stereo unspecified)	2%	nt	4%	-35%[59 µM]	49%
O=C(NCc1cccs1)c1ccc(S(=O)(=O)N2CCOCC2)cc1	-3%	22%	0%	-5%	45%
Nc1c(C(=O)NCCC2=CCCCC2)sc2ccc(S(=O)(=O)N3CCCCC3)cc12	-19%	-8%	-1%	?	19%
O=C(NC(=S)N1CCN(c2ccccc2)CC1)c1ccccc1	nt	nt	-26%	1%	nt
O=C(O)c1ccc2c(c1)C(=O)N([C@H](Cc1ccc(O)cc1)C(=O)O)C2=O	-30%	14%	-18%	-3%[12.7 µM]	nt
Cc1nn(-c2ncc(C(F)(F)F)cc2Cl)c(=O)n1-c1ccc(F)cc1	50µM*	17%	-12%	11%	10%
CC1CCN(C2CC(=O)N(c3ccccc3)C2=O)CC1 (stereo unspecified)	-1%	0%	-21%	28µM*	62%
COc1cccc(CNC(=O)CCc2c(C)nc3c4c(C)cc(C)nc4nn3c2C)c1	-12%	nt	-4%	-1%[59 µM]	13%
CCc1ccc2oc(C(=O)Nc3cccc(Cl)c3C)cc(=O)c2c1	-12%	nt	-4%	-7%[59 µM]	27%
Cc1cc(Cl)ccc1NC(=O)CCC(=O)O	-14%	6%	5%	10%[59 µM]	38%
CC(C)OCCCn1c(=O)c2ccccc2n2c(-c3ccc(F)cc3)nnc12	?	nt	?	28µM*	-1%
